In PubChem BioAssay AID1117362 (Southern Research Institute, 2015):
In all, about 3,600 compounds went through this assay and about 100 (2.8%) were called active.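 How the source made its calls: active means inhibition above 30% at one or more concentrations, seen consistently on every test date; inconclusive means results that disagree between repeat test dates; inactive means the rest.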 The list is a sample of the results.

Test: biotin-GST/anti-GST TR-FRET signal inhibitors, dose response, artefact control for Vif-APOBEC3G degradation inhibitor project, biochemical (AID 1117362);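 further: biotinylated GST protein used in place of GST-Vif 1-94 and biotin-A3G peptide; detects fluorescence quenchers or blockers of GST binding to anti-GST antibody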
Settings: TR-FRET counter screen; series mostly up to 100 µM

Row | Compound | IC50
1 | Cc1cc(C)nc(N/N=C/C2=C(N3CCOCC3)C(=C\c3ccc(Cl)cc3)/CC2)n1 | inactive
2 | COc1ccc2c(c1)c(=O)oc1cc(OCC(=O)N3CCC(C)CC3)ccc12 | inactive
3 | O=C(NC1CCCC1)C(c1ccco1)N(Cc1ccccc1)C(=O)c1csnn1 (stereo not drawn) | inactive
4 | CC(C)OC(=O)c1cccc(C(=O)O)n1 | inactive
5 | Cc1cc(C(=O)COC(=O)c2cc(O)c3ccccc3c2O)c(C)n1CC1CCCO1 (stereo not drawn) | inactive
6 | CCOC(=O)N1CCN(C(=O)c2ccc3c(SCC(=O)O)c4c(nc3c2)CCC4)CC1 | inactive
7 | COc1ccc(S(=O)(=O)Cc2ccc(C(=O)N3CCN(c4ccccc4)CC3)o2)cc1 | inactive
8 | Cc1ccc(C)c(-n2c(Cc3cc(=O)[nH]c(=O)[nH]3)nnc2SC(C)C)c1 | inactive
9 | O=C(NCc1ccccn1)c1coc(=O)c(Br)c1 | inactive
10 | CCOc1ccc2[nH]c(=O)c(CN(Cc3ccco3)C(=O)c3ccc(Br)cc3)cc2c1 | inactive
11 | Cc1cc(S(=O)(=O)N(Cc2ccccn2)Cc2ccco2)ccc1-n1cnnn1 | inactive
12 | COC(=O)CSc1nnc(CNC(=O)Cc2ccccc2)n1C | inactive
13 | CCOc1cc(N2CCOCC2)c(OCC)cc1NS(=O)(=O)c1ccc(Cl)s1 | inactive
14 | Cc1onc(-c2c(F)cccc2Cl)c1C(=O)Nc1nnc(C2CC2)s1 | inactive
15 | O=C(c1cc2n(n1)C(C(F)(F)F)CC(c1ccco1)N2)N1CCc2ccccc2C1 (stereo not drawn) | inactive
16 | COc1ccc(NC(=O)/C(C#N)=C\c2ccc(Br)o2)cc1 | inactive
17 | CCn1c(SCC(=O)Nc2cc(C)on2)nnc1-c1cccnc1 | inactive
18 | CC(=O)Nc1ccc(S(=O)(=O)NCCSCc2ccco2)cc1 | inactive
19 | CCOC(=O)C1=C(c2ccccc2)N=c2s/c(=C\c3ccco3)c(=O)n2C1c1cccs1 (stereo not drawn) | inactive
20 | Cn1nc(-c2ccc(Cl)cc2)c2cc(C(=O)N3CCN(c4ccccc4)CC3)sc21 | inactive
21 | CC1(c2ccc3noc(-c4ccccc4)c3c2)OCCO1 | inactive
22 | CN(CCc1ccccc1)C(=O)c1ccc(NC(=O)Cc2ccc(NC(=O)C3CCN(C(=O)CCc4ccccc4)CC3)cc2)cc1 | inactive
23 | COc1ccccc1/C=C(/CC(=O)NCc1ccccc1)c1nc2ccccc2s1 | inactive

Row | Compound | IC50
24 | COC(=O)COc1ccc(S(=O)(=O)Nc2cc(OC)ccc2OC)cc1 | inactive
25 | Cc1ccc(C(=O)Nc2ccc(O)c(C(=O)O)c2)o1 | inactive
26 | O=C(Cc1ccccc1)NC(Nc1ccccc1)C(Cl)(Cl)Cl (stereo not drawn) | inactive
27 | C/C(=N\Nc1ccc(Cl)c(C(=O)O)c1)c1ccc[nH]1 | inactive
28 | O=C(O)/C=C/C(=O)Nc1cccnc1 | inactive
29 | Cc1ccc(N(CC(=O)NCCSCc2ccco2)S(=O)(=O)c2ccc(F)cc2)cc1 | inactive
30 | Cc1nc2ncccn2c1-c1csc(NCc2ccco2)n1 | inactive
31 | COc1ccccc1C1C=C(c2ccc(C)cc2)Nc2nnnn21 (stereo not drawn) | inactive
32 | CCOC(=O)c1sc2nc(CC(=O)OC)nc(NCc3ccco3)c2c1C | inactive
33 | O=S(=O)(Nc1nccs1)c1ccc(Nc2nnc(-c3ccccc3)c3ccccc23)cc1 | inactive
34 | CCOc1ccc(-n2c(Cc3cc(=O)[nH]c(=O)[nH]3)nnc2SCC(N)=O)cc1 | inactive
35 | O/N=C1\CCC\C1=C/c1ccco1 | inactive
36 | COc1ccc(-c2nc3oc4cc(OC)ccc4c(=O)c3c(=O)n2Cc2ccco2)cc1 | inactive
37 | CCOc1ccc(-n2c(Cc3cc(=O)[nH]c(=O)[nH]3)nnc2SCC(=O)NC2CCCC2)cc1 | inactive
38 | CSc1nc(N(CCO)CCO)c2sc3nc(-c4ccco4)c4c(c3c2n1)CCC4 | inactive
39 | CCN1CCN(C2=NC(=O)/C(=C/c3ccc(C)o3)S2)CC1 | inactive
40 | Cc1ccc2cc(C(c3nnnn3Cc3ccccc3)N3CCc4ccccc43)c(=O)[nH]c2c1 (stereo not drawn) | inactive
41 | COc1ccc(OC)c(C2C(C(=O)Nc3ccc(F)cc3)=C(C)Nc3nc(CCCO)nn32)c1 (stereo not drawn) | inactive
42 | CCOC(=O)Cn1nnnc1C(C(C)C)N(Cc1cc2c(C)cc(C)cc2[nH]c1=O)C1CCCC1 (stereo not drawn) | inactive
43 | CCc1ccc2nc(N3CCN(C)CC3)c(C#N)cc2c1 | inactive
44 | COc1ccc(CCNC(=O)CN2CCCc3ccccc32)cc1OC | inactive
45 | Cc1ccc(C2SCC(=O)N2Cc2cn3ccsc3n2)o1 (stereo not drawn) | inactive
46 | COC(=O)C1=C(C)NC(=O)/C1=C\c1cccs1 | inactive

Row | Compound | IC50
47 | CC(=C/c1ccco1)/C=N/NC(=O)Cc1cccn1C | inactive
48 | c1cncc(-c2csc(NCc3ccco3)n2)c1 | inactive
49 | CC1=C(C(=O)Nc2ccccc2F)C(c2ccsc2)C2=C(CC(c3ccccc3)CC2=O)N1 (stereo not drawn) | inactive
50 | c1ccc2c(c1)CCCN2Cc1nnc2n1CCCCC2 | inactive
51 | CCCN1C(=O)S/C(=C\c2ccc(N3CCOCC3)cc2C)C1=O | inactive
52 | CCOC(=O)c1cc2cc(F)ccc2nc1C | inactive
53 | C=CC(=O)N1C/C(=C/c2ccc(F)cc2)C(=O)/C(=C\c2ccc(F)cc2)C1 | inactive
54 | CCC(=O)N1N=C(c2ccc(NS(C)(=O)=O)cc2)CC1c1ccc(C)cc1 (stereo not drawn) | inactive
55 | Cc1ccccc1NC(=O)c1c(C)[nH]c(=S)c(C#N)c1-c1ccco1 | inactive
56 | CC(C)c1ccc(/C=C/C(=O)N2CCc3ccccc3C2)cc1 | inactive
57 | CC(=O)OC1COC(n2ccc3ccccc32)C(OC(C)=O)C1OC(C)=O (stereo not drawn) | inactive
58 | COc1cc(CC(=O)OCC(=O)Nc2cccc([N+](=O)[O-])c2)cc(OC)c1OC | inactive
59 | O=C(CCCCCN1C(=O)CCC1=O)Nc1ccc(Cl)c(C(F)(F)F)c1 | inactive
60 | O=C(O)c1ccc(Cl)c2c1C1C=CCC1C(c1ccccn1)N2 (stereo not drawn) | inactive
61 | COC(=O)C1=C(N)OC2=C(C(=O)CCC2)C1c1cccs1 (stereo not drawn) | inactive
62 | CC1CCCN(C(=O)CN2CCN(C(=O)c3ccco3)CC2)C1 (stereo not drawn) | inactive
63 | O=C(c1ccco1)N1CCN(C(c2ccccn2)c2nnnn2C2CCCC2)CC1 (stereo not drawn) | inactive
64 | O=C(COC(=O)/C=C/c1ccco1)Nc1ncc(C(F)(F)F)cc1Cl | inactive
65 | O=C1NC(c2ccc(Br)cc2)=N/C1=C/c1ccco1 | inactive
66 | COc1ccc2ccccc2c1C1CC(=O)N2CN(Cc3ccco3)CSC2=C1C#N (stereo not drawn) | inactive
67 | COCc1cc(C)nc(NCCO)c1C#N | inactive
68 | CCN(C(=O)c1coc(=O)c(Br)c1)c1ccc2c(c1)OCO2 | inactive
